Screening results: PubChem BioAssay, National Center for Advancing Translational Sciences (NCATS)
NS1 inh – influenza NS1 inhibition | actives 0.4% (n = 270,000) | Potency, µM (titrated, usually from 46.1 µM), without a hit: at the highest dose activity, positive = more growth; calls by dose curve; further: potency means the concentration at half of the fitted maximal effect; actives are rising curves; nearly all actives have a fitted effect of over 50% in size
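A cell-based growth assay was used: compounds that relieve NS1-induced slow growth of budding yeast raise OD600. Assay medium was yeast nitrogen base with ammonium sulphate and -URA supplement, pH 6.0, with 2% galactose.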
Pf growth 48h – P. falciparum growth inhibition at 48 hours (one generation); P. falciparum luciferase growth in erythrocytes, 48 h; Potency, µM (titrated, usually from 28.7 µM), without a hit: at the top dose activity change, negative = inhibition, actives largely listed as inhibitors; actives 5.9% (n = 310,000); AID 504832; further: potency means the concentration at half of the fitted maximal effect; on the % scale 0 is the no-effect control and ±100 the full control effect
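Luciferase-expressing parasites in RBCs, 2% Hct / 0.1% parasitemia final; RPMI 1640 + 0.5% Albumax; 37 C, 5% CO2, one generation; luminescence read-out, lower signal = inhibition.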
Sm TGR block – S. mansoni TGR enzyme inhibition | Potency, µM (highest dose often 114 µM), without a hit: at the top dose activity change, negative = inhibition, usual class: inhibitors | purified TGR, DTNB reduction, TNB absorbance 405 nm | AID 485364 | actives 3% (n = 360,000); further: potency means the concentration at half of the fitted maximal effect; on the % scale 0 is the no-effect control and ±100 the full control effect; nearly all actives have a fitted effect of over 60% in size
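First, TGR (20 nM dispensed) and NADPH were mixed with compound. Second, a 15 min room-temperature incubation followed. Third, further NADPH and then DTNB were added to start the reaction. Finally, TNB absorbance was monitored kinetically.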
Pf growth 96h – P. falciparum growth inhibition at 96 hour, primary screen for plastid delayed-death inhibitors; P. falciparum luciferase reporter growth, 96 h; actives 6.9% (n = 320,000); Potency, µM (highest dose often 28.7 µM), inactives show at the highest dose activity change, negative = inhibition, most hits filed as inhibitors; further: potency means the concentration at half of the fitted maximal effect; on the % scale 0 is the no-effect control and ±100 the full control effect
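Two parasite generations (96 h, 37 C, 5% CO2) of compound exposure in infected erythrocytes (0.05% parasitemia, 2% hematocrit). Luciferase-reporter P. falciparum; decreased luminescence indicates inhibited growth, aimed at apicoplast-acting delayed death.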
Shiga toxin inh – blocks Shiga toxin action in Vero cells; Vero cells, Shiga toxin protein synthesis inhibition reporter; inhibition, % at 38.7 µM; actives 9.2% (n = 290,000); in the data active means inhibition mostly above about 28%, no sharp cut-off; inactive means mostly below about 43%; further: 0% is about no effect
Cycloheximide cs – affects cycloheximide protein synthesis inhibition readout, counter-screen; cell reporter, cycloheximide protein synthesis inhibition counterscreen; max response, %; actives 12% (n = 300,000); in the data active means max response mostly above about 13%, no sharp cut-off; inactive means mostly below about 14%; further: read at 38.3 µM for the half of the compounds with a filed dose; 0% is about no effect
* marks the source's active call; other numbers are inactive results; i = inactive; ? = inconclusive; · = no result shown; ! = not confirmed by another sample; [ ] = another dose, or the depositor's remark. Sampled rows, rich in hits. Any-hit rate of the full collection: about 21%. Unless noted, the call rests on the fitted dose curve; in most records, active means well fitted curve in the direction sought with a large enough effect; inconclusive means small, poorly fitted or top-dose-only effect, or another doubt; inactive means no such curve, though single readings can be large; an effect the other way counts as inactive or inconclusive.

SMILES | NS1 inh | Pf growth 48h | Sm TGR block | Pf growth 96h | Shiga toxin inh | Cycloheximide cs
CN(C(=S)NC(=O)C1(C)CC1(Cl)Cl)c1ccccc1 (stereo not drawn) | -4% | · | 1% | ? | -13 | -1
COc1ccccc1-c1cc(C(=O)N2CCc3ccccc3C2)no1 | -84% | · | · | · | · | ·
C(=N\Nc1nc2ccccc2[nH]1)/c1ccc2c(c1)OCCO2 | -32% | ? | 4% | ? | 36 | 28*
C(=N\Nc1nc2ccccc2[nH]1)/c1ccc2ncccc2c1 | -2% | 0.15µM* | 10% | ? | 58* | 58*
COc1ccc(C(=O)/C=C/Nc2ccc(S(=O)(=O)Nc3cc(OC)nc(OC)n3)cc2)c(OC)c1 | 5% | 1.7µM* | ? | 36% | 2 | -3
CC(C)n1c(=S)[nH]c2cc(Cl)ccc21 | 1% | ? | -9% | ? | -3 | 1
CSc1ccccc1C(=O)Nc1nc2ccccc2c(=O)[nH]1 | -35% | 121% | 7% | 3% | 80* | 32*
COc1ccc(C(=O)NC2CCN(CC(=O)N3CCCCC3)CC2)cc1 | 5% | 6% | 3% | -30% | -9 | 7
Cc1ccc(C(=O)Nc2nnc(C)s2)o1 | -3% | · | -2% | 11% | -3 | 10
CC(C)n1c(C(O)c2ccc3c(c2)OCO3)nc2ccccc21 (stereo not drawn) | -12% | 9.3µM* | 7% | -10% | -29 | -2
CCOc1ccccc1NC(=O)N1CCc2c(sc(C)c2CC)C1c1ccccc1 (stereo not drawn) | · | · | -2% | · | · | ·
CCc1ccc(NC(=S)Nc2cccc(OC)c2)cc1 | 2% | 16% | 7% | ? | 67* | 16*
CCC(=O)NC(c1cc(Cl)c2cccnc2c1O)C(C)C (stereo not drawn) | · | 2.9µM* | -6% | 13µM* | · | ·
O=c1[nH]c(SCc2cccc(F)c2)nc2c1CCCC2 | -12% | -4% | -2% | ? | -14 | -4
COc1ccc(CCNC(=O)CC(C)(C)CC2=NS(=O)(=O)c3ccccc3N2)cc1OC | 2% | ? | -25% | ? | -2 | -5
c1ccc(N2CCN(c3ncnc4[nH]ncc34)CC2)cc1 | · | · | -9% | · | · | ·
O=C(Nc1ccc(NC(=O)C2CC2)nc1)c1cccs1 | -49% | 100% | 5% | -13% | 60* | 30*
COc1ccccc1C/C(N)=N/OC(=O)COc1cccc(C)c1 | 1% | 1% | 6% | 0% | 13 | -3
CCOC(=O)C1=C(C)NC(SCC(=O)O)=C(C#N)C1c1ccco1 (stereo not drawn) | 7% | 16% | -9% | 4% | -20 | -3
Cc1cc(C2=NNC(=NC3CC3)SC2)c(C)n1-c1ccccc1 | 27% | ? | -2% | ? | -6 | -1
COCCn1c(SCC(=O)N2CCCc3ccccc32)nnc1-c1ccoc1C | -2% | -19% | 40µM* | ? | -3 | -1
Cc1ccc(Nc2nc(Cl)c(C=O)s2)cc1Cl | · | 22% | -1% | 39% | 25 | 23*
COc1ccc(C(=O)N/N=C/c2ccc(OC(=O)c3cccc4ccccc34)c([N+](=O)[O-])c2)cc1 | 4% | 30% | 8% | 9.3µM* | 17 | 17
Nc1nnc(-c2cccc([N+](=O)[O-])c2)o1 | 0% | 12% | 22% | -4% | 23 | 2
Cc1cccc(NC(=O)/C(C#N)=C/c2ccc(F)cc2)n1 | 1% | · | 4% | -1% | -4 | 6
SMILES | NS1 inh | Pf growth 48h | Sm TGR block | Pf growth 96h | Shiga toxin inh | Cycloheximide cs
COc1ccc(C(=O)NC(=S)Nc2ccc(Cl)c(C(=O)O)c2)cc1 | · | 94% | 40µM* | -10% | 12 | 6
CCc1nnc(NS(=O)(=O)c2ccc(N/C=C\C(=O)c3ccc(C)cc3)cc2)s1 | -52% | 59% | -23% | 134% | 103* | 28*
Cc1ccc(C(=O)N2CCCC(N3CCN(c4ccccc4C)CC3)C2)c(=O)[nH]1 (stereo not drawn) | -3% | -8% | -34% | 0% | -11 | 7
CC(=C/c1ccco1)/C=N/NC(=O)Cc1cccn1C | 9% | -65% | 45µM* | 16% | 18 | 8
N#CC1=C(N)Oc2cc(O)c(Cl)cc2C1c1ccccc1F (stereo not drawn) | 3% | · | 45µM* | -16% | -4 | -4
O=C(NC(=S)Nc1cccnc1)c1cccs1 | -2% | 23% | 10µM* | ? | 42* | 20*
COCCn1nnnc1C(c1ccccc1)N1CCN(C)CC1 (stereo not drawn) | -6% | -7% | 6% | 39% | -2 | -3
CN1CCN(C(=O)c2ccc(COc3ccc(C(C)(C)C)cc3)o2)CC1 | -1% | 2% | -26% | -2% | 65* | 49*
O=c1c2c3c(sc2nc2n1CCCS2)CCCC3 | -73% | 57% | -8% | -26% | 52 | 42*
O=C(O)C(Oc1ccc2cc(-c3ccc(Cl)cc3)c(=O)oc2c1)c1ccccc1 (stereo not drawn) | ? | 9% | -1% | 268% | -4 | -3
Cc1ccc2c(CN3CCN(C(=O)c4ccco4)CC3)cc(=O)oc2c1C | · | ? | 45µM* | ? | -12 | 1
CSc1cccc(NC(=S)N2CCC(N(C)C3CCCCC3)CC2)c1 | · | -7% | 45µM* | ? | -2 | -2
COc1ccc(S(=O)(=O)N2CCC(NC(=O)C(Cc3cccc(OC)c3OC)NC(C)=O)CC2)cc1 (stereo not drawn) | 6% | 9% | -24% | -19% | -3 | -2
Cc1ccc(N2CC(C(=O)OCC(=O)c3ccc([N+](=O)[O-])cc3)CC2=O)cc1 (stereo not drawn) | -14% | 17% | -12% | ? | -7 | -5
O=C(Cc1cccs1)N/N=C/c1ccccc1 | -3% | 27% | -4% | 7% | 27 | 15
Cc1ccc(C(=O)c2c3ccc([N+](=O)[O-])cc3[n+]([O-])n2CCCC(N)=O)cc1 | · | ? | 0% | ? | · | ·
CCc1ccc(C2CC(=O)c3c([nH]c(C(=O)OC4CCC(C)CC4)c3C)C2)cc1 (stereo not drawn) | · | · | 1% | · | · | ·
O=C(NCc1ccc(Cl)cc1)C1CCN(S(=O)(=O)c2ccccc2)CC1 | -5% | 9% | 25µM*! | -8% | -1 | -5
COc1ccccc1Nc1nnc(SCC(=O)Nc2nc(-c3ccc(F)cc3)cs2)s1 | ? | 1% | -8% | 13µM* | -9 | 5
O=C(CN1CCN(c2ccccc2)CC1)Nc1ccc(OCc2ccccc2)cc1 | -50% | 6% | 5% | 27% | 10 | -2
CC(NC(=O)c1cc(S(=O)(=O)N2CCOCC2)ccc1F)c1ccc(-n2ccnc2)cc1 (stereo not drawn) | · | -22% | 6% | 9.3µM* | · | ·
